Experiment [1] in a line: ATG_TCF_b_cat_CIS: Attagene CIS-FACTORIAL HepG2 Assay for human T-Cell-Factor with beta-catenin (TCF/b-cat) (AID 2282965; active = hit-call score of the fitted dose curve at least 0.9, where 1 is the maximum; inactive = score below 0.9). The note with it: HepG2 TCF/beta-catenin cis-reporter transcription, actives raise or lower the signal. Summed up:
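Endogenous transcription factor activity is captured through cis-promoter reporter constructs transiently introduced into human HepG2 liver cells. Induced reporter mRNA is measured after 24 h and fitted bidirectionally relative to DMSO.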

Experiment [2] in a line: ATG_TAL_CIS: Attagene CIS-FACTORIAL HepG2 Assay for human TAL Basal Promoter (AID 2282966; active = hit-call score of the fitted dose curve at least 0.9, where 1 is the maximum; inactive = score below 0.9;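 also: background control endpoint measuring basal TAL promoter reporter mRNA not a specific factor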). The note with it: HepG2 Attagene cis-factorial TAL promoter reporter; actives raise or lower the signal. Summed up:
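Endogenous transcription-factor activity is sensed in HepG2 cells through transfected cis-promoter reporter constructs. After 24 h dosing, reporter transcripts are quantified by RT-PCR and capillary electrophoresis. Gain or loss of signal is fitted relative to DMSO.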

Experiment [3] in a line: ATG_TGFb_CIS: Attagene CIS-FACTORIAL HepG2 Assay for human Transforming Growth Factor (TGF) (AID 2282967; active = hit-call score of the fitted dose curve at least 0.9, where 1 is the maximum; inactive = score below 0.9). As to conditions: HepG2 Attagene CIS TGFb reporter, mRNA transcription; actives raise or lower the signal. Put shortly:
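HepG2 cells transiently transfected with cis-promoter-driven multiple reporter units measure endogenous TF activity; reporter mRNA quantified at 24 h by RT-PCR, FAM labeling, HpaI digestion and capillary electrophoresis. Bidirectional fit vs DMSO.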

The nature of experiment [4]: ATG_VDRE_CIS: Attagene CIS-FACTORIAL HepG2 Assay for human Vitamin D Receptor Element (VDRE) (AID 2282968; active = hit-call score of the fitted dose curve at least 0.9, where 1 is the maximum; inactive = score below 0.9). The note with it: HepG2 VDRE cis-reporter transcription, actives raise or lower the signal. Put shortly:
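Measures endogenous factor activity through cis-element-driven reporter transcripts in transiently transfected HepG2. Cells are treated 24 h; reporter mRNA is quantified by RT-PCR and capillary electrophoresis; fitting is bidirectional.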

Experiment [5] concerns the target X-box-binding protein 1 (Homo sapiens) (UniProt P17861). The experiment can be described thus: ATG_Xbp1_CIS: Attagene CIS-FACTORIAL HepG2 Assay for human X-box Binding Protein 1 (XBP1) (AID 2282972; active = hit-call score of the fitted dose curve at least 0.9, where 1 is the maximum; inactive = score below 0.9). As to conditions: HepG2 XBP1 cis-element reporter, Attagene multiplex; actives raise or lower the signal. Put shortly:
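Changes in reporter transcript abundance, read by RT-PCR and capillary electrophoresis, reflect endogenous transcription factor activity. Transfected HepG2 cells received compound for 24 hours; DMSO defined baseline for bidirectional analysis.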

The target in experiment [6] is Oxysterols receptor LXR-beta (Homo sapiens) (UniProt P55055). Nature of the experiment: ATG_LXRb_TRANS: Attagene TRANS-FACTORIAL HepG2 Assay for human Liver X Receptor beta (LXRb) (AID 2282981). As to conditions: HepG2 Attagene TRANS GAL4-LXRb reporter, mRNA. Summed up: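 After 24 h of chemical treatment, transfected HepG2 cells yield total RNA; reporter cDNA is PCR-amplified, FAM-labelled, HpaI-cut and run on capillary electrophoresis. Signal reflects chimeric LXRb-Gal4 activity on GAL4-UAS reporters.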
Oxysterols receptor LXR-beta (Homo sapiens), sequence (P55055 whole entry, looked up, the tested form may be a part): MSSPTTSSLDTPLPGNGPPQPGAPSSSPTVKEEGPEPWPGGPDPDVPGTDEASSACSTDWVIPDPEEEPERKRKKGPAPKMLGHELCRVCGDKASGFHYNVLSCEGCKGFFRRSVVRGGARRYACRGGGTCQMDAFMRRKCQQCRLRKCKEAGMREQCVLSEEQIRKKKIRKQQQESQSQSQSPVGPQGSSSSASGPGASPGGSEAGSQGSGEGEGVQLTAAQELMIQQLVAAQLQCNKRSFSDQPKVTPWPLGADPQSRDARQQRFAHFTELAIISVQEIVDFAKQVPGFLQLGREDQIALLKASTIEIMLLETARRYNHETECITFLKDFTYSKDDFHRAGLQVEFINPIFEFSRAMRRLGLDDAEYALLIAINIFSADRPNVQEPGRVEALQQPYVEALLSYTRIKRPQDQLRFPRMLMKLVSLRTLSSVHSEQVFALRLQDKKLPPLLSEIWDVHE

A short description of experiment [7]: ATG_M_06_TRANS: Attagene TRANS-FACTORIAL HepG2 Assay for M06 Transcription Factor (Internal Marker) (AID 2282983). As to conditions: HepG2 Attagene TRANS M06 internal marker reporter. Put shortly:
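Human liver HepG2 cells bearing transiently transfected chimeric NR-GAL4 reporter units were treated with chemicals for 24 h. Total RNA was reverse-transcribed, reporter sequences amplified and labelled, then quantified by capillary electrophoresis. Activity was fitted upward relative to DMSO.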

Experiment [8] is described as follows: ATG_M_32_TRANS: Attagene TRANS-FACTORIAL HepG2 Assay for M32 Transcription Factor (Internal Marker) (AID 2282984).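 Also: transcript level of a background control reporter unit measured by RT-PCR and capillary electrophoresis.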 As to conditions: HepG2 Attagene TRANS M32 internal marker reporter. Summed up:
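Cell-based TRANS-format assay in HepG2: exogenous chimeric GAL4 reporter units transiently expressed, compounds applied 24 h. Reporter mRNA detected by RT-PCR plus capillary electrophoresis; this readout is an internal background marker.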

In experiment [9] the target is Estrogen receptor (Homo sapiens) (UniProt P03372). Nature of the experiment: ATG_ERa_TRANS: Attagene TRANS-FACTORIAL HepG2 Assay for human Estrogen Receptor alpha (ERa) (AID 2282970). The note with it: HepG2 Attagene TRANS ERa GAL4 reporter, mRNA. Put shortly: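 Transfected HepG2 cells carrying GAL4-UAS-driven reporter units were dosed for 24 hours. Total RNA was reverse-transcribed, reporter sequences PCR-amplified, FAM-labelled, HpaI-digested and resolved by capillary electrophoresis. Increases over DMSO control defined activity.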
Estrogen receptor (Homo sapiens), sequence (P03372 whole entry, looked up, the tested form may be a part): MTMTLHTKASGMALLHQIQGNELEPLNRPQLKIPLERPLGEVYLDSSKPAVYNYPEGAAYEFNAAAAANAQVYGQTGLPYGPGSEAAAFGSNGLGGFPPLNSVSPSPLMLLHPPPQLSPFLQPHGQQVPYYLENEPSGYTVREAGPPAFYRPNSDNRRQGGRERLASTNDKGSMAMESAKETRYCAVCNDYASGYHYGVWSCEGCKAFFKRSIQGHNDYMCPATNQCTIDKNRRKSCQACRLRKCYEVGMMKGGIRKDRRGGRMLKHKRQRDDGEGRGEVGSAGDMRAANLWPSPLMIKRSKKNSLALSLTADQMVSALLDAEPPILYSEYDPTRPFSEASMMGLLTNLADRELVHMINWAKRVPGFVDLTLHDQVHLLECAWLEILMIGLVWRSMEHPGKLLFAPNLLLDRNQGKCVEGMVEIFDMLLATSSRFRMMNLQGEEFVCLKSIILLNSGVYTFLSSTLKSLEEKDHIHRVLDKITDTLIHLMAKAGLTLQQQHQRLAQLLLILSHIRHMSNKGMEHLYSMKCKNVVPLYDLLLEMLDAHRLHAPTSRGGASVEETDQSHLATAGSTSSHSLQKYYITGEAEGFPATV

In experiment [10] the target is Glucocorticoid receptor (Homo sapiens) (UniProt P04150). Nature of the experiment: ATG_GR_TRANS: Attagene TRANS-FACTORIAL HepG2 Assay for human Glucocorticoid Receptor (GR) (AID 2282978).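 Also: activators score as hits since higher reporter transcript over DMSO is fitted.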 The note with it: HepG2 Attagene TRANS GR reporter, mRNA transcription. Put shortly:
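Transient MRTU transfection of HepG2 (GAL4-UAS reporters, exogenous NR-GAL4 chimeras), 24 h dosing. Readout: reporter transcript via RT-PCR + capillary electrophoresis fluorescence. Positive direction vs DMSO baseline.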

Experiment [11] addresses Bile acid receptor (Homo sapiens) (UniProt Q96RI1). The experiment can be described thus: ATG_FXR_TRANS: Attagene TRANS-FACTORIAL HepG2 Assay for Farnesoid X Receptor (FXR) (AID 2282979).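 Also: hits raise reporter mRNA above DMSO so AC50 marks FXR activation.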 As to conditions: HepG2 Attagene TRANS FXR-GAL4 reporter transcription. Summed up: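 Chimeric FXR-GAL4 activity in transiently transfected human HepG2 liver cells is scored as induction of reporter mRNA after 24 h of dosing. Detection uses RT-PCR with fluorescent labelling and capillary electrophoresis, with DMSO serving as baseline.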

The target of experiment [12] is Nuclear receptor subfamily 1 group I member 3 (Homo sapiens) (UniProt Q14994). The experiment can be described thus: ATG_CAR_TRANS: Attagene TRANS-FACTORIAL HepG2 Assay for human Constitutive Androstane Receptor (CAR) (AID 2282969).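 Also: activators raise reporter mRNA above DMSO so AC50 marks induction.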 As to conditions: HepG2 Attagene TRANS-FACTORIAL CAR reporter. Put shortly: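 Signal is reporter mRNA induction relative to DMSO, measured 24 h after dosing by RT-PCR with fluorescent primer extension and capillary electrophoresis. Human HepG2 liver cells carried transiently transfected chimeric NR-Gal4/GAL4-UAS reporter constructs.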
Nuclear receptor subfamily 1 group I member 3 (Homo sapiens), sequence (Q14994 whole entry, looked up, the tested form may be a part): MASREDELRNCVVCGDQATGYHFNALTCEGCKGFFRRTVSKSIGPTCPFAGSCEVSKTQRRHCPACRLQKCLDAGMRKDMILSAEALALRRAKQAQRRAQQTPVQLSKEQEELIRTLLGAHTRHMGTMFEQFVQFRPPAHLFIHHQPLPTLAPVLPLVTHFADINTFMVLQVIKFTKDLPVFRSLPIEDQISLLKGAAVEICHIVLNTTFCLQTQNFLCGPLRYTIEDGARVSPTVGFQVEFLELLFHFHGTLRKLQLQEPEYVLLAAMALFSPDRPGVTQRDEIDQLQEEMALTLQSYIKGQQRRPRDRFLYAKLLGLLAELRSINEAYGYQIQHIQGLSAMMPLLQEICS

Experiment [13] is described as follows: ATG_GAL4_TRANS: Attagene TRANS-FACTORIAL HepG2 Assay for GAL4 (Internal Marker) (AID 2282976). The note with it: HepG2 Attagene TRANS GAL4 internal marker reporter. Put shortly:
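Fluorescence from capillary electrophoresis of labelled RT-PCR products quantifies reporter mRNA induction after 24 h dosing of HepG2 cells carrying transfected GAL4-UAS reporter transcription units. Vehicle DMSO serves as baseline.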

In experiment [14] the target is Estrogen-related receptor gamma (Homo sapiens) (UniProt P62508). The experiment can be described thus: ATG_ERRg_TRANS: Attagene TRANS-FACTORIAL HepG2 Assay for human Estrogen-Related Receptor gamma (ERRg) (AID 2282977).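 Also: hits increase reporter signal over DMSO so potencies reflect activators.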 As to conditions: HepG2 Attagene TRANS reporter, ERRg transactivation. Summed up: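 Exogenous NR-Gal4 chimera activity was assessed in HepG2 cells bearing transfected GAL4-UAS reporters. After 24 h dosing, total RNA underwent RT-PCR, fluorescent primer extension and HpaI digestion before capillary electrophoresis, with gain of signal scored against DMSO.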
Estrogen-related receptor gamma (Homo sapiens), sequence (P62508 whole entry, looked up, the tested form may be a part): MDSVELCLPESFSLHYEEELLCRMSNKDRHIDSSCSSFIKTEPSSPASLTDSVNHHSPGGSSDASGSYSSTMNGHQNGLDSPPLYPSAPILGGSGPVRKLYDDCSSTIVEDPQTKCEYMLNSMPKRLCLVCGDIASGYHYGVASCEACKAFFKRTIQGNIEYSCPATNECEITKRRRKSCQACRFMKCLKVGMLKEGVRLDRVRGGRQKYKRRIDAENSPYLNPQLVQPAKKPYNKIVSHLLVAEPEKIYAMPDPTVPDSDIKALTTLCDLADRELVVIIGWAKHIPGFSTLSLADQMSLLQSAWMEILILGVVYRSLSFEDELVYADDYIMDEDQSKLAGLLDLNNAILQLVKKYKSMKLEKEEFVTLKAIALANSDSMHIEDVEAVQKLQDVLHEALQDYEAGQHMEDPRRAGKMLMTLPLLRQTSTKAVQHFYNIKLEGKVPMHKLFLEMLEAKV

For experiment [15], the target named is Nuclear receptor subfamily 4 group A member 2 (Homo sapiens) (UniProt P43354). The experiment can be described thus: ATG_NURR1_TRANS: Attagene TRANS-FACTORIAL HepG2 Assay for human Nuclear Receptor Related Protein 1 (NURR1) (AID 2282985). The note with it: HepG2 Attagene TRANS reporter, mRNA readout. Put shortly:
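Measures transcriptional activation by an exogenous NR-Gal4 chimera in transfected HepG2 liver cells. After 24 h, reporter RNA is reverse-transcribed, amplified and resolved by capillary electrophoresis; DMSO defines baseline.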

For experiment [16], the target named is Steroid hormone receptor ERR1 (Homo sapiens) (UniProt P11474). The experiment can be described thus: ATG_ERRa_TRANS: Attagene TRANS-FACTORIAL HepG2 Assay for human Estrogen-Related Receptor alpha (ERRa) (AID 2282971). The note with it: HepG2 Attagene TRANS reporter, ERRa transactivation. Put shortly: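 HepG2 cells were transiently transfected with multiple GAL4-UAS reporter units, then dosed with compound for 24 h. Total RNA was reverse-transcribed, reporter cDNA PCR-amplified and fluorescently labelled, and fragments resolved by capillary electrophoresis; induction was compared with DMSO.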
Steroid hormone receptor ERR1 (Homo sapiens), sequence (P11474 whole entry, looked up, the tested form may be a part): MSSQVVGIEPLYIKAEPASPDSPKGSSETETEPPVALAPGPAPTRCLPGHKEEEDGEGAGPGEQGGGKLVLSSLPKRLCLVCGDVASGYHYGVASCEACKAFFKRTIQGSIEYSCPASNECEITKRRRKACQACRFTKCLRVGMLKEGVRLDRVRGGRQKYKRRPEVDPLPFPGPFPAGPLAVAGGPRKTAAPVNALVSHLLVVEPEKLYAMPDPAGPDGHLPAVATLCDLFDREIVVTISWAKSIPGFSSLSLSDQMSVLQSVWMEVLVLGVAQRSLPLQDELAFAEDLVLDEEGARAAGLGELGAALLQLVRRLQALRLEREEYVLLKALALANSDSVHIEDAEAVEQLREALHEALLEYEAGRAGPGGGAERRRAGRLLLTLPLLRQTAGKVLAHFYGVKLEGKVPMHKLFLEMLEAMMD

For experiment [17], the target named is Oxysterols receptor LXR-alpha (Homo sapiens) (UniProt Q13133). The experiment can be described thus: ATG_LXRa_TRANS: Attagene TRANS-FACTORIAL HepG2 Assay for human Liver X Receptor alpha (LXRa) (AID 2282980). The note with it: HepG2 Attagene TRANS reporter, LXRa transactivation. Put shortly: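 Transient HepG2 transfectants, 24 h dosing, RT-PCR/CE mRNA reporter quantitation; gain-of-signal vs DMSO.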
Oxysterols receptor LXR-alpha (Homo sapiens), sequence (Q13133 whole entry, looked up): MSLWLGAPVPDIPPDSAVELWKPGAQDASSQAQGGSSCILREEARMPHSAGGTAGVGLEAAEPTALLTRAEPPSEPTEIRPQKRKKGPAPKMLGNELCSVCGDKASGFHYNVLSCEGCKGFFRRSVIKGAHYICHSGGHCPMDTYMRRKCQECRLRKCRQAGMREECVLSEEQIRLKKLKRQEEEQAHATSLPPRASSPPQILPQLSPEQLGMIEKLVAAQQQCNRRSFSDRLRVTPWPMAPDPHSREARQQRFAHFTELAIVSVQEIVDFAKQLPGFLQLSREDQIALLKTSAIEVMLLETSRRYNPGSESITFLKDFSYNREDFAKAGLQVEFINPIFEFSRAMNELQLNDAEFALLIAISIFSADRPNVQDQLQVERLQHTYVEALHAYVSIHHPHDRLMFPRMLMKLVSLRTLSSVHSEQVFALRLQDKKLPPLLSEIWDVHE

Six compounds from PubChem BioAssay (EPA / NIEHS) can be followed below.

Records with an inconclusive call do not appear. Active and inactive are the calls of the source. The calls were made as follows, unless noted: active = hit-call score of the fitted dose curve at least 0.9, where 1 is the maximum; inconclusive = response in the unintended direction; inactive = score below 0.9.

Glucocorticoid receptor (Homo sapiens), sequence (P04150 whole entry, looked up, the tested form may be a part): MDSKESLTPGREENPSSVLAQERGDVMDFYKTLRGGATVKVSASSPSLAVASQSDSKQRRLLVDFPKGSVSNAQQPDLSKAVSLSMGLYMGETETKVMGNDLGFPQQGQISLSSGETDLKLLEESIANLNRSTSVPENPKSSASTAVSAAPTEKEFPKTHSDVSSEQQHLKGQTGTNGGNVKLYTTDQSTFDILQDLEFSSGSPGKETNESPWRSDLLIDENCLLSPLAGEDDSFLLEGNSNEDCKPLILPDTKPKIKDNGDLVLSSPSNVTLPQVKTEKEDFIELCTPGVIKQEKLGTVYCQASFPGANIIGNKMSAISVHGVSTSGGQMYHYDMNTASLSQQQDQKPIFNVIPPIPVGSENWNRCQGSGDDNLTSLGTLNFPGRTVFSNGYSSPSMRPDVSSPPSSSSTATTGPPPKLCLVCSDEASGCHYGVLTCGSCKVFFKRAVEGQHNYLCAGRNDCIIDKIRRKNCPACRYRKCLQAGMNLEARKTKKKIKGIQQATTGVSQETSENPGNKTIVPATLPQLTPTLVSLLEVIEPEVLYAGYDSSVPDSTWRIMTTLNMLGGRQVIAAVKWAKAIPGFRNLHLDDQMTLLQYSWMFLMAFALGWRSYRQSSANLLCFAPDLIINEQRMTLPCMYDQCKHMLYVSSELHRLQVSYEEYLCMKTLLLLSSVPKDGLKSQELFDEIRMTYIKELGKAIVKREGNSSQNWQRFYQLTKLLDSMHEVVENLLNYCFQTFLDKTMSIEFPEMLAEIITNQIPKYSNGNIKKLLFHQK
X-box-binding protein 1 (Homo sapiens), sequence (P17861 whole entry, looked up): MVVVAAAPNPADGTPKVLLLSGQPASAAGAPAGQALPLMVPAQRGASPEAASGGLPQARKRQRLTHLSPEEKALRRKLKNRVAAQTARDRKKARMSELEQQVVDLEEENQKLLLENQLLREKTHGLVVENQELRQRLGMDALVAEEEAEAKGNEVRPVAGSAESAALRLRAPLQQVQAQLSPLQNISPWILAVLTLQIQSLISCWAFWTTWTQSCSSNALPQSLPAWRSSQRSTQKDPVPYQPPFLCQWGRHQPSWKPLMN
Bile acid receptor (Homo sapiens), sequence (Q96RI1 whole entry, looked up, the tested form may be a part): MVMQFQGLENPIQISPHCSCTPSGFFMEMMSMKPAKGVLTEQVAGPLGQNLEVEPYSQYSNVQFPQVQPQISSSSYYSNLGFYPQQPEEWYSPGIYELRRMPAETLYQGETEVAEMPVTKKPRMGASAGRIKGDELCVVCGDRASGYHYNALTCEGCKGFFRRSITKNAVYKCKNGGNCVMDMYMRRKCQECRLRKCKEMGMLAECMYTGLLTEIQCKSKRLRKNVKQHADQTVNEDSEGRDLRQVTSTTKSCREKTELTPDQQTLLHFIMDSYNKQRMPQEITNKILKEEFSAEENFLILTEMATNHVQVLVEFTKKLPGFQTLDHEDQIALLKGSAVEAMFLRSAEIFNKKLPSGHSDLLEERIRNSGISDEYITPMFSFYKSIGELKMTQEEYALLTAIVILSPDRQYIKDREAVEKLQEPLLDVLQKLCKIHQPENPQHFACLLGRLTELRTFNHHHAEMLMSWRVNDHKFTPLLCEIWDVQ
Nuclear receptor subfamily 4 group A member 2 (Homo sapiens), sequence (P43354 whole entry, looked up, the tested form may be a part): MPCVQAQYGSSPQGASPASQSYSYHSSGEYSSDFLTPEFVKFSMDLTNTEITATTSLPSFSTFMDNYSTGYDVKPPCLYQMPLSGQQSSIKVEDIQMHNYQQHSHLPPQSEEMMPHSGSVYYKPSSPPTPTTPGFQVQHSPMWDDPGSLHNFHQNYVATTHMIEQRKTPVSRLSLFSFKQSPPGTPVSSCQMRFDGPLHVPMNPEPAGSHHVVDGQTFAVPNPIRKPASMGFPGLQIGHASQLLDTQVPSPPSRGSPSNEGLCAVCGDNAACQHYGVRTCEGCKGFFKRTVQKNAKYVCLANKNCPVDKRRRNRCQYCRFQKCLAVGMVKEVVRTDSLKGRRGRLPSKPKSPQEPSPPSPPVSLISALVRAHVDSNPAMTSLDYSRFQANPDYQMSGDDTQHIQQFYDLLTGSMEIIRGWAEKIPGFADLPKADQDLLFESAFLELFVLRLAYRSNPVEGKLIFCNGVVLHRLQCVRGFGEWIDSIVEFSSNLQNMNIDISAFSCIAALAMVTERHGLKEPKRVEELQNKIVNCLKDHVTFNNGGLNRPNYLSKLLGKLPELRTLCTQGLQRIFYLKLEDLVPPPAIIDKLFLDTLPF

As for `CCOS(=O)(=O)OCC`, the compound was called inactive in experiment [1], in [2], in experiment [3], in [4], in experiment [5] and in experiment [6]. Also, the outcome in experiment [7] and in [8] was inactive.
For the compound `CCOC(=O)c1ccccc1N`, the result in experiment [1], in experiment [2], in experiment [3], in experiment [4], in [9] and in experiment [5] was inactive. The outcome in experiment [10], in [11], in experiment [6], in experiment [7] and in experiment [8] was inactive.
In the case of `CC(=O)CCc1ccc2c(c1)OCO2`, the result in experiment [1], in [2], in [3], in experiment [12], in [9] and in [5] was inactive. Moreover, the call in [13], in [14], in [11], in [6], in [7] and in experiment [8] was inactive. For the same compound, the outcome in experiment [15] was inactive.
`CCCCC(CC)COC(=O)c1c(Br)c(Br)c(Br)c(Br)c1C(=O)OCC(CC)CCCC` (centres undefined): the result in experiment [1], in experiment [2], in experiment [3], in experiment [4], in [9] and in experiment [5] was inactive. The compound was called inactive in experiment [11], in experiment [6] and in experiment [7]. The AC50 (in general, the concentration at which the activity in the assay is half-maximal) in experiment [10] was 14.1 µM (active).
Regarding `CC(C)(C)OOC(C)(C)C`, the outcome in experiment [1], in experiment [2], in experiment [3], in experiment [5], in experiment [13] and in experiment [10] was inactive. In addition, the outcome in experiment [11], in experiment [6] and in experiment [7] was inactive.
For `c1ccc2c(c1)Nc1ccccc1S2`, the result in experiment [1], in experiment [2], in experiment [3], in experiment [12], in experiment [16] and in experiment [5] was inactive. Further, the outcome in experiment [13], in experiment [14], in experiment [17], in experiment [6], in experiment [7] and in experiment [8] was inactive. For the same compound, the AC50 in experiment [9] was 11.7 µM (active).
